From PubChem BioAssay
Compounds with a hit are over-represented: about 4% of the library has one in this group of screens.
HIF-2a block = HIF-2a reporter inhibitors, primary screen, luminescence, 786-0 RCC cells | 786-0 RCC cells HIF-2a reporter, luciferase luminescence, overnight | inhibition, % at 18.8 µM | hit rate 0.72% among 360,000 | AID 624352, 2012;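 active means inhibition of the luminescence signal of 40% or more relative to plate controls, in a single-dose primary screen at 18.75 µM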
TROY NFkB inh = inhibitors of TROY-driven NF-kB signaling, primary screen, Q293 LMP1-TROYcd cells, NF-kB luciferase, uHTS | Q293 LMP1-TROYcd NF-kB luciferase reporter, 4 h | inhibition, % at 10 µM | hit rate 0.98% among 360,000;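 active means compounds whose plate-normalised and pattern-corrected inhibition of the luciferase reporter signal at the single screening dose is 50% or more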
TWEAK Fn14 block = inhibitors of TWEAK-Fn14 signaling, primary screen, luciferase reporter cells, uHTS; hit rate 2% among 360,000; TWEAK-stimulated Fn14 reporter cells, luciferase luminescence, 8 h; inhibition, % at 10 µM; AID 1159606, 2016; in the data active means inhibition above about 50%
CF NFkB inh = inhibitors of PAF-induced NF-kB signaling, primary screen, cell-based, GFP fluorescence, uHTS. KKLEB NF-kB-GFP reporter, GFP fluorescence overnight. inhibition, % at 5 µM. hit rate 0.86% among 360,000. AID 588850, 2011;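 active means at least 50% inhibition at 5 µM, scaled per plate between neutral and stimulator controls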;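 further: PAF is a Pseudomonas aeruginosa culture filtrate used as stimulus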
KKLEB cytotox = cytotoxicity in KKLEB CF airway cells, primary screen, cytotoxicity control for CF NF-kB inhibitor project, cell-based, uHTS, fluorescence assay plates; KKLEB CF airway cells viability, ATPlite luminescence, overnight; active compounds read low; cells stimulated with P. aeruginosa culture filtrate; AID 602141, 2011; hit rate 0.36% among 360,000; activity change (cytotoxicity), % at 5 µM;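 active means corrected activity change at or below -50% at 5 µM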
Peg3 prom inh = Peg3 promoter-driven luciferase inhibitors, primary screen, cell-based, HeLa, luciferase luminescence. HeLa PEG-Prom luciferase reporter, overnight. hit rate 1.7% among 360,000. inhibition, % at 20 µM;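 active means inhibition of at least 50% at 20 µM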
Of the large screens only hits and unclear results are named; the others gave an inactive call.

CC(C)Cc1ccc(C(=O)NCCOc2ccccc2)o1	TWEAK Fn14 block 51
Nc1nc2ccccc2n1/N=C/c1cccnc1	none
Cc1ccc(NC(=O)Cc2ccc(Cl)c(Cl)c2)cc1S(=O)(=O)N(C)C	none
CCN(C(=O)COC(=O)CCCOc1ccc(Cl)cc1C)c1c(N)n(Cc2ccccc2)c(=O)[nH]c1=O	none
COc1ccc(CCC2(C)NC(=O)N(C(C)C(=O)N3c4ccccc4CC3C)C2=O)cc1 (centres undefined)	none
Cc1ccc(NC(=O)c2ccc3c(c2)OCCO3)cc1	TWEAK Fn14 block 68
COc1ccc(CCNC(=O)CSc2nc(=O)n3cc(C)ccc3n2)cc1OC	none
CCCC(O)(c1ccc(Br)cc1)C(CN1CCOCC1)c1ccc(Cl)cc1 (centres undefined)	Peg3 prom inh 58
CCCc1nc2nc(C)c(NS(=O)(=O)c3ccc(CC(C)C)cc3)c(=O)n2[nH]1	none
COc1cccc(CNC(=O)[C@@H](C)N2C(=O)N3CCc4c([nH]c5ccc(OC)cc45)C3(C)C2=O)c1 (some centres undefined)	none
COc1cccc(N2CCN(c3ncnc4c3[nH]c3ccc(F)cc34)CC2C)c1 (centres undefined)	TROY NFkB inh 86, TWEAK Fn14 block 104, CF NFkB inh 88, Peg3 prom inh 114
CN(C)CCN(C)C1CN(Cc2ccc([N+](=O)[O-])cc2)S(=O)(=O)C1 (centres undefined)	none
OC(COCC(F)(F)C(F)(F)C(F)(F)C(F)F)Cn1c2ccc(Cl)cc2c2cc(Cl)ccc21 (centres undefined)	TROY NFkB inh 57, TWEAK Fn14 block 64, Peg3 prom inh 63
CCC(=O)c1ccc(OCC(=O)NCc2ccccc2CN2CCCC2)cc1	none
CC1(C)OC2CC3C4CCC5=CC(=O)CCC5(C)C4(F)C(O)CC3(C)C2(C(=O)CO)O1 (centres undefined)	CF NFkB inh 96.4
CCOC(=O)c1nnn(-c2nc(N3CCCC3)nc(N3CCCC3)n2)c1-c1ccccc1	none
COc1ccc(N2CCN(C(=O)c3ccc4c(=O)n(CCc5ccc(OC)c(OC)c5)c(=O)[nH]c4c3)CC2)cc1	TWEAK Fn14 block 58.5
